Bioassay records from PubChem BioAssay.
RT RNaseH block: inhibitors of HIV-1 reverse transcriptase RNase H | P04585 | RT-RNase H RNA/DNA duplex cleavage, fluorescence | inhibition, % at 10 µM | 65,000 compounds, 1.9% hits; in the data active = inhibition above about 50%
* = called active by the depositor. This excerpt belongs to a sample that is enriched for hits.

SMILES	RT RNaseH block
COC(=O)c1cccc(NC(=O)c2nn(C)c(=O)c3ccccc23)c1	-18.9
Cc1ccc(Cn2nnc3c(=O)n(Cc4cc(C)ccc4C)cnc32)cc1	1.3
COc1ccc(Cl)cc1C(=O)NCC(C)C	-15.7
COCCn1cnnc1SCC(=O)Nc1ccccc1C(=O)Nc1ccc2c(c1)OCO2	6.6
Cc1cccc(N2CCN(C(=O)C3CCCN(S(=O)(=O)c4cccc5cccnc45)C3)CC2)c1C (configuration not stated)	-16.2
C=CCNC(=O)C1CC(=O)N(c2ccc(OCC(=O)Nc3ccccc3)cc2)C1 (configuration not stated)	0.4
CCOC(=O)c1sc2nc(SCC(=O)NCc3ccco3)n(Cc3ccccc3)c(=O)c2c1C	65.7*
Cc1noc(C)c1CSc1cc(C)c2ccccc2n1	-48.4
O=C(CSc1nnc(COc2ccc3c(c2)CCCC3)o1)Nc1ccc(F)cc1	58.9*
CCCc1[nH][nH]c(=O)c1C(c1ccccc1)C(C#N)C#N (configuration not stated)	-71.1
O=C(c1ccc(CNS(=O)(=O)c2ccccc2)cc1)N1CCN(c2ccccn2)CC1	62.6*
O=C1c2cccnc2C(=O)N1Cc1ccc2c(c1)OCO2	-10.0
Cc1ccc2c(c1)[nH]c1c(N3CCN(Cc4ccc5c(c4)OCO5)CC3)ncnc12	-5.2
Cc1sc2nc(SCC(=O)NCc3ccco3)n(-c3ccccc3)c(=O)c2c1C	27.2
Cn1c(CNC(=O)Nc2ccccc2)nnc1SCc1ccccc1	0.1
CCOC(=O)c1cccc(NC(=O)CSc2nnc(COc3ccc(Cl)cc3)o2)c1	19.9
Cc1ccccc1N1C(=O)C(Cl)=C(N2CCN(c3ccccc3)CC2)C1=O	12.6
CC(C)CN(C(=O)c1ccc(=O)n(C)n1)c1nc2ccccc2s1	-3.9
O=C(NCc1cccnc1)c1cn(CCc2ccccc2)nn1	-3.0
COCC(=O)Nc1sc2c(c1C(=O)OC)CCC(C)C2 (configuration not stated)	-28.1
O=C(NCc1ccccn1)c1cn(CCc2ccccc2)nn1	68.5*
Cn1cc(CN2CCN(c3ccccc3)CC2)c2ccccc21	36.7
CC1(C)Cc2ccccc2-c2nnc(-c3ccccn3)n21	2.2
Cn1c(=O)n(-c2cccc(Cl)c2)c(=O)n1C	-11.3
Cc1ccc2c(n1)sc1c(N)ncnc12	-5.2
SMILES	RT RNaseH block
CCOc1cc2[nH]c(=O)n(CCC(=O)NCCc3ccc(OC)c(OC)c3)c(=O)c2cc1OCC	-0.2
COc1ccc(-n2ncc3c(N4CCN(c5cccc(C)c5C)CC4)ncnc32)cc1	83.6*
COCC(=O)N(Cc1cc2cc(OC)ccc2[nH]c1=O)c1ccc(C)cc1	5.7
CCOc1ccccc1C1CC(c2ccc(Br)cc2)Nc2nc(N)nn21 (configuration not stated)	-5.1
O=C(CCCn1c(=O)c2sccc2n(Cc2ccc(F)cc2)c1=O)NCc1ccco1	-12.7
CN1CCCC(C(=O)C(C#N)c2ccccc2)C1 (configuration not stated)	-6.5
Cc1ccnc(SCCn2c(N3CCOCC3)nc3c2c(=O)n(C)c(=O)n3C)n1	0.1
COc1ccc(N2C(=O)c3ccc(NC(C)=O)cc3C2=O)cc1	-10.3
O=C(OCC#CCSc1nc2ccccc2s1)c1ccco1	-94.4
COc1ccccc1-c1nc(C#N)c(NCc2ccc(F)cc2)o1	-25.5
COc1cccc(C=Nc2ccc3c(c2)OCCO3)c1O	-2.1
Cc1oc(C)c2c(=O)ccc3c(c12)OC(N)=C(C#N)C3c1ccccc1Cl (configuration not stated)	-8.1
CC1Cc2nc(SCC(=O)NCc3ccco3)n(Cc3ccccc3)c(=O)c2S1 (configuration not stated)	-23.2
CCOC(=O)C1CCCN(C(=O)Cn2cnc3c2c(=O)n(C)c(=O)n3C)C1 (configuration not stated)	-7.7
OCCN1CCN(c2nc(-c3ccccc3)c3cc(Cl)ccc3n2)CC1	-25.8
Cc1ccc2cc(CNC(C)C)c(=O)[nH]c2c1	3.1
CC(=O)c1cc(-c2ccccc2)n(CC(=O)N2CCC(N3CCCCC3)CC2)c1C	-9.7
COc1ccc(CC[n+]2cc(/N=C(\C)[O-])on2)cc1OC	-4.4
Cc1nn(C(=O)c2cccs2)c(C)c1CN1C(=O)c2ccccc2C1=O	63.8*
COc1cccc(N=Cc2ccc(O)cc2O)c1	53.4*
COC(=O)c1cc(C)sc1NC(=O)c1cccnc1	-20.4
COc1ccc(N2C(=O)CCC2=O)cc1	1.9
Cc1[nH]n(C(N)=S)c(=O)c1C(c1ccccc1)C(C#N)C#N (configuration not stated)	51.0*
CCN1C(=O)CC(c2ccco2)Sc2ccccc21 (configuration not stated)	-14.4
CCC(Sc1ccc(C(=O)O)cc1)C(=O)O (configuration not stated)	57.2*
SMILES	RT RNaseH block
CCCCCCn1c(SCCC)nc2c1c(=O)[nH]c(=O)n2C	-2.4
CC(c1ccccc1)n1cc(C(=O)NCc2ccccn2)nn1 (configuration not stated)	-10.7
COC(=O)C1=C(C)N(c2cccc(C(C)=O)c2)C(=O)C1	-5.7
O=S(=O)(NCCOCC(F)(F)F)c1ccc2oc3ccccc3c2c1	-26.6
O=C(NCc1ccccc1)c1cccc(S(=O)(=O)N2CCOCC2)c1	-2.5
O=c1cc(CSc2nnc(-c3cccs3)n2Cc2ccccc2)nc2sc3ccccc3n12	50.8*
O=C(CSc1nc2ccsc2c(=O)n1Cc1ccccc1)NCc1ccco1	-15.0
Cc1nc(SCC(=O)NCc2ccco2)c2c(C)c(C)sc2n1	-15.4
Cc1ccc(-n2c(SCC(=O)NCc3ccco3)nc3sc(C)c(C)c3c2=O)cc1	55.2*
CCCn1c(SCCc2ccccc2)nc2c1c(=O)[nH]c(=O)n2C	6.7
CCOc1cc2[nH]c(=O)n(CCC(=O)NCCc3ccccc3)c(=O)c2cc1OCC	64.4*
Cc1cc2oc3c(c(=O)c2cc1C)C(c1ccc(C(C)C)cc1)N(CCCN1CCOCC1)C3=O (configuration not stated)	-14.8
COc1ccc2c(CSc3nc4nc(C)cc(C)n4n3)cc(=O)oc2c1	-1.9
O=C(O)CC(CNS(=O)(=O)c1ccccc1)c1ccccc1 (configuration not stated)	-10.0
Cc1nc2ccc(S(=O)(=O)NCC(=O)N3CCC(N4CCCCC4)CC3)cc2s1	-15.0
c1cncc(-c2nc(Oc3ccc(-c4nnco4)cc3)c3c4c(sc3n2)CCCC4)c1	-11.2
O=c1c2ccccc2nnn1CSc1nnc(-c2cccs2)n1Cc1ccccc1	-27.8
CN1CCN(C2=C(Cl)C(=O)N(Cc3ccccc3)C2=O)CC1	-28.5
CO/C([O-])=N/c1c[n+](-c2ccc(C)cc2)no1	2.5
Cc1oc(C)c2c(=O)ccc3c(c12)OC(N)=C(C#N)C3c1ccccc1 (configuration not stated)	-4.6
CC1CCc2c(sc(N)c2C(N)=O)C1 (configuration not stated)	64.6*
Cc1nn(C(=O)c2ccco2)c(C)c1CN1C(=O)c2ccccc2C1=O	-19.0
Cc1cc2c(=O)n(CC(=O)N3CCN(c4ccc(F)cc4)CC3)cnc2s1	6.6
Cc1noc(C)c1CSc1nnc2sc3ccccc3n12	-56.3
Cc1cnn(Cc2ccccc2)c1N	-1.1
